# Experimental data reported in PubChem BioAssay (NCATS).
# Inconclusive results are not listed. The source made the active and inactive calls. Calls follow the shape of the dose curve; as a rule, active = well fitted inhibition curve with a large enough effect; inconclusive = small, poorly fitted or top-dose-only effect; inactive = flat fitted curve, though single readings scatter.
# Molecular target: Calcium and integrin-binding protein 1 (Homo sapiens) (UniProt Q99828)
# Test: Primary qHTS for Identification of Calcium Integrin Binding Protein 1 (CIB1) Competitor (AID 1508620);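 also: GST tagged CIB1 binding a fluorescein labelled alphaIIb integrin peptide tracer; top concentration of the series differs between compounds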
# Conditions: CIB1-GST / FITC-alphaIIb peptide fluorescence polarization; series mostly up to 114 µM; activity change, negative = inhibition: at the top concentration
# Method in brief: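 CIB1-GST (1 uM final) and compound incubated 15 min at room temperature before adding FITC-alphaIIb peptide tracer (100 nM final). Competition for binding read by fluorescence polarization (ex 480, em 540) after another 15 min at room temperature.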
# % is scaled to controls: 0 for no effect and ±100 for the full control effect.
# Sequence of Calcium and integrin-binding protein 1 (Homo sapiens) (Q99828 whole entry, looked up): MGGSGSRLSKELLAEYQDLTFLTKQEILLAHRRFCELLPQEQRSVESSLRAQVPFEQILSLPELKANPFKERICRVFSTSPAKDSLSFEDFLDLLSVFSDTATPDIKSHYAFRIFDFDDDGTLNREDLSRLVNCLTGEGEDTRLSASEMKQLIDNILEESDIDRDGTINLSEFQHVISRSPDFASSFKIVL
SMILES,"activity change, negative = inhibition",Potency
N#CN1CCC(NS(=O)(=O)c2cccc(C(F)(F)F)c2)CC1,-1.66% (inactive),–
CC(=O)Nc1sc2c(c1C(O)c1nc3ccccc3s1)CCN(C(C)C)C2 (stereo not given),-1.12% (inactive),–
O=S1(=O)N=C(Oc2ccccc2F)c2ccccc21,-2.86% (inactive),–
Cc1nc(C(C)N(C)c2ncnc3ccc(-c4ccc5c(c4)OCO5)cc23)cs1 (stereo not given),-3.3% (inactive),–
NC(=O)C1CCN(c2nc(-c3ccccc3-c3ccccc3)cs2)CC1,-0.431% (inactive),–
CC(C)COc1ccc(-c2csc(N3CCC(C(N)=O)CC3)n2)cc1,-3.65% (inactive),–
Cc1ccsc1CNc1ncnc2ccc(-c3ccc4c(c3)OCO4)cc12,7.49% (inactive),–
Nc1ccc(S(=O)(=O)N2CCCN(S(=O)(=O)c3ccc4c(c3)OCCO4)CC2)cc1,3.56% (inactive),–
CCc1ccc(-c2nn3c(C)nnc3s2)cc1NC(=O)c1ccc(-c2cccc(Cl)c2)o1,1.45% (inactive),–
S=C(Nc1cc(Cl)ccn1)N1CCN(c2cccc(Cl)c2Cl)CC1,2.26% (inactive),–
COc1cc(C2Nc3ccccc3C(=O)N2Cc2ccccc2)ccc1OCc1ccc(NC(C)=O)cc1 (stereo not given),-0.0571% (inactive),–
O=C(O)c1ccc(S(=O)(=O)N[C@H](Cc2ccc(C(F)(F)F)cc2)C(=O)O)cc1,-4.4% (inactive),–
Cc1cc(C)n2ncc(C(=O)NCC(C)C)c2n1,3.51% (inactive),–
O=C(NCc1nnc(C(=O)Nc2ccc(C(F)(F)F)cc2Cl)o1)c1ccccc1,2.6% (inactive),–
COc1cccc(C2c3c(ncn(-c4ccccc4OC)c3=N)Oc3ccc4ccccc4c32)c1 (stereo not given),1.52% (inactive),–
CCOC(=O)c1ccc(-c2ccc3ncnc(N(C)Cc4sccc4C)c3c2)o1,4.01% (inactive),–
Cc1cc(NC(=O)Nc2nnc(C3CCCCC3)s2)ccc1F,1.06% (inactive),–
Brc1cnc2nc(SCc3ccncc3)[nH]c2c1,15.8% (inactive),–
Cc1cc(NS(=O)(=O)c2ccc(NC(=O)Cc3ccc(Cl)c(C(F)(F)F)c3)cc2)no1,-11.6% (inactive),–
O=C1Cc2cc(S(=O)(=O)N3CCN(c4ccc(F)cc4)CC3)ccc2N1,3.72% [at 228 µM] (inactive),–

SMILES,"activity change, negative = inhibition",Potency
COc1ccc(C2Nc3ccccc3C(=O)N2Cc2ccco2)cc1COc1ccccc1 (stereo not given),–,inactive
NC(=O)c1ccc(C[C@H](C(=O)O)N2C(=O)c3ccc(C(=O)O)cc3C2=O)cc1,-2.39% (inactive),–
CCCCN(C)C(=O)Cn1nc(-c2ccccc2C)ccc1=O,7.38% (inactive),–
O=c1c2ccccc2nc2sc(Nc3ccc(F)cc3)nn12,11.4% (inactive),–
O=C1CCCC2=C1C1(CCCC1)N=C(Nc1nc3cc4ccccc4cc3o1)N2,-2.54% (inactive),–
CC(C)(C)OC(=O)Cc1nnc(-c2nc3ccccc3[nH]2)o1,-4.45% (inactive),–
COc1ccc(C2Nc3ccccc3C(=O)N2Cc2ccccc2)cc1Oc1ccc(NC(C)=O)cc1 (stereo not given),6.85% (inactive),–
CC(C)c1ccccc1-c1nc(NCC2CCN(c3cccnc3)CC2)c2ccccc2n1,95.1% (inactive),–
CS(=O)(=O)c1ccc(C(=O)OCC#CCSc2nnc(-c3cccc4ccccc34)o2)cc1,4.63% (inactive),–
C=CCNc1oc(-c2cccnc2)nc1C#N,-0.52% (inactive),–
COc1ccc(C=O)cc1COc1ccc(NC(C)=O)cc1,6.52% (inactive),–
N#Cc1c(-c2ccc(Cl)c([N+](=O)[O-])c2)no[n+]1[O-],-12.3% (inactive),–
O=C(OCC#CCSc1nnc(-c2cccc3ccccc23)s1)c1cccs1,-10.7% (inactive),–
CN(Cc1ccco1)c1ncnc2ccc(-c3ccc4c(ccn4C)c3)cc12,-3.65% (inactive),–
O=C(C1CCN(c2nc(-c3ccc(Br)cc3)cs2)CC1)N1CCOCC1,4.07% (inactive),–
O=C1OC(c2ccccc2)(c2ccccc2)N2CCN(C(=O)NCc3ccc(F)cc3)CC12 (stereo not given),4.41% (inactive),–
CC(C)c1ccccc1-c1nc(NCc2ccc(-c3cccnc3)cc2)c2cccn2n1,-4.05% (inactive),–
Cc1cccc(-n2cnc3cc(C(=O)N4CCC(C#N)CC4)ccc32)c1,-0.663% (inactive),–
Oc1ccc(/C=C/c2c(F)cccc2F)c2cccnc12,-9.9% (inactive),–
Fc1cc(Nc2nc(-c3ccncc3)nc3ccccc23)ccc1C(F)(F)F,2.78% (inactive),–
